Bioassay records deposited in PubChem BioAssay by National Center for Advancing Translational Sciences (NCATS).
HT1080 IDH1KD tx: kills HT-1080 cells with IDH1 knockdown; HT-1080 IDH1 knockdown viability, ATP luminescence, 48 h; Potency, µM (doses to about 46.1 µM), hits mostly cytotoxic; 360,000 tested, 2% active; AID 686971
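% activity derives from luminescence (CellTiter-Glo), normalised to DMSO and no-cell wells. HT-1080-IDH1KD cells, 750/well, had 48 h compound exposure at 37 °C.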
KB-3-1 tox: KB-3-1 parental cell cytotoxicity; KB-3-1 viability, CellTiter-Glo ATP luminescence, 72 h; Potency, µM (doses to about 46.1 µM), most hits filed as cytotoxic; 400,000 tested, 1.4% active; AID 1347075; also: nearly all actives have a fitted effect of over 60% in size
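Here the drug-naive KB-3-1 line serves as comparator for MDR sub-line selectivity; cells received compound titrations, 72 h at 37 °C, then CellTiter-Glo readout.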
KB-V1 MDR tox: kills drug-selected multidrug resistant KB-V1 cells; KB-V1 MDR cells viability, CellTiter-Glo, 72 h; Potency, µM (doses to about 46.1 µM), usual class: cytotoxic; 400,000 tested, 3.4% active; also: nearly all actives have a fitted effect of over 60% in size
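Potencies derive from concentration-effect curves fitted to normalized luminescence (CellTiter-Glo) of KB-V1 cells treated for 72 h at 37 degrees C in phenol-red-free DMEM containing 10% FBS.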
SW480 rerep: inducers of DNA re-replication in SW480 colon cancer cells; Potency, µM (doses to about 46.1 µM), usual class: activators; 340,000 tested, 1.8% active; SW480 DNA re-replication, Hoechst DNA content imaging, 48 h; also: nearly all actives have a fitted effect of over 55% in size
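Quantitative HTS format with DMSO vehicle controls; 48 hr drug incubation at 37 C, then 40 min Hoechst staining and scanning imager measurement at 405 nm excitation.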
HT1080-NT tox: kills 2HG-producing HT-1080-NT fibrosarcoma cells; HT-1080-NT fibrosarcoma viability, CellTiter-Glo ATP luminescence, 48 h; Potency, µM (doses to about 46.1 µM), hits mostly cytotoxic; 360,000 tested, 1.6% active;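 also: NT is the 2HG producing partner of a matched IDH1 knockdown line; nearly all actives have a fitted effect of over 55% in size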
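Viability by CellTiter-Glo luminescence after 48 h compound exposure at 37C of HT-1080-NT cells (750/well, RPMI, 5% FBS). % activity scaled between DMSO wells and medium-only wells, then curve-fitted and categorized by curve class.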
MCF10A rerep: induces DNA re-replication in MCF 10a normal breast cells | MCF 10A DNA re-replication, Hoechst nuclear intensity, 48 h | Potency, µM (titrated, usually from 46.1 µM), hits mostly activators | 350,000 tested, 2.9% active; also: nearly all actives have a fitted effect of over 50% in size
Of the large screens only hits and unclear results are named; the others gave an inactive call; ! = not confirmed by another sample. The list is not random: actives were taken first. Their share in the collection is about 8%. Calls follow the shape of the dose curve; as a rule, active = well fitted curve in the direction sought with a large enough effect; inconclusive = small, poorly fitted or top-dose-only effect, or another doubt; inactive = no such curve, though single readings can be large; an effect the other way counts as inactive or inconclusive.

COc1ccc([N+](=O)[O-])cc1NC(=O)C(C)c1ccccc1 (configuration not stated)	MCF10A rerep inconclusive
COc1ccc(OC)c(S(=O)(=O)N2CCC(C(=O)NCc3cccnc3)CC2)c1	none
CCOC(=O)c1ccccc1NC(=O)C1CCN(c2ncnc3sc(C)c(C)c23)CC1	KB-3-1 tox inconclusive, KB-V1 MDR tox 23µM, MCF10A rerep inconclusive
COc1cccc(-c2cc(N3C(=O)Nc4ccccc4N3O)n[nH]2)c1	none
CCS(=O)(=O)c1ncc(Cl)c(C(=O)Nc2ccccc2)n1	KB-3-1 tox inconclusive (no result: HT1080 IDH1KD tx, SW480 rerep, HT1080-NT tox, MCF10A rerep)
COc1ccc(S(=O)(=O)c2c(O)c(C)cc(NC(=O)c3ccccc3)c2C(C)C)cc1	none (no result: HT1080 IDH1KD tx, SW480 rerep, HT1080-NT tox, MCF10A rerep)
O=C(Nc1ccccc1NC(=O)NC1CCCCC1)NC1CCCCC1	KB-3-1 tox inconclusive, SW480 rerep inconclusive, MCF10A rerep 3.7µM
Cc1nc(C(C)N(C)Cc2nc(Cc3ccccc3F)no2)c(C)s1 (configuration not stated)	none
CCOc1cc2c3c(c1)C1(Nc4ccccc4S1)C(=O)N3C(C)(C)CC2C (configuration not stated)	HT1080 IDH1KD tx inconclusive, SW480 rerep inconclusive, HT1080-NT tox inconclusive, MCF10A rerep 20.6µM
COc1ccc(CN(C(=O)c2oc3ccccc3c2C)C2CCS(=O)(=O)C2)cc1OC (configuration not stated)	none
C=CCN(CC=C)Cc1c(O)ccc2c1oc(=O)c1ccccc12	KB-V1 MDR tox 10.3µM
O=C(COC(=O)c1ccccc1Sc1ccc(C(F)(F)F)cc1[N+](=O)[O-])NC(=O)NC1CCCC1	none
COc1ccc(C2=CC(c3cc(OC)c(OC)c(OC)c3)NC(=S)N2)cc1 (configuration not stated)	HT1080 IDH1KD tx inconclusive, KB-3-1 tox inconclusive, SW480 rerep 18.4µM, HT1080-NT tox inconclusive, MCF10A rerep inconclusive
Cc1ccc(-c2nn(-c3ccccc3)cc2/C=C2\SC(=S)N(CC(=O)O)C2=O)cc1	none
COc1ccc([N+](=O)[O-])cc1NC(=O)C(C)NNC(=O)c1cccc([N+](=O)[O-])c1 (configuration not stated)	KB-V1 MDR tox 18µM
O=C(Nc1ccccc1)c1cccc(N2C(=O)C3C4C=CC(C5CC45)C3C2=O)c1 (configuration not stated)	none
O=C(NCCc1c[nH]c2ccccc12)C(=O)c1c[nH]c2ccccc12	HT1080 IDH1KD tx inconclusive, KB-3-1 tox inconclusive, HT1080-NT tox inconclusive
N#CCCN1CCN(C(=S)c2ccc(-c3cc(Cl)ccc3Cl)o2)CC1	KB-V1 MDR tox 6.51µM
COc1ccc(C2=C(Nc3ccc(C)c(C)c3)c3ccccc3C2=O)cc1	none (no result: HT1080 IDH1KD tx, SW480 rerep, HT1080-NT tox, MCF10A rerep)
C=C1C(=O)[C@@]23[C@H](O)C[C@@H]4C(C)(C)CC[C@H](O)[C@@]4(C)[C@@H]2CC[C@@H]1[C@H]3O	HT1080 IDH1KD tx 13µM, SW480 rerep inconclusive, HT1080-NT tox 14.6µM, MCF10A rerep 0.517µM
Cc1ccc(C(=O)NNC(=O)CSc2nnc3c(n2)[nH]c2ccc(C)cc23)cc1	none
Cc1nccn1CCC(=O)NC1CCCc2c1cnn2-c1ccc(C(C)(C)C)cc1 (configuration not stated)	HT1080-NT tox inconclusive (no result: SW480 rerep, MCF10A rerep)
CC(C)N(C)c1ncnc2c1ncn2[C@H]1CN(Cc2ccc(-c3ccccc3)cc2)C[C@@H](CO)O1	HT1080 IDH1KD tx inconclusive, HT1080-NT tox 23µM (no result: SW480 rerep, MCF10A rerep)
CCC(CC)NC(=O)COC(=O)c1ccc(OCc2ccc(C(C)=O)cc2OC)c(OC)c1	none
O=C1CCCC2=C1C(c1cccc(O)c1)C1=C(N2)c2ccccc2C1=O (configuration not stated)	none
COc1cc(C2C(C#N)=C(N)Oc3cc(O)ccc32)cc2c1OCO2 (configuration not stated)	HT1080 IDH1KD tx 21µM, KB-3-1 tox inconclusive, KB-V1 MDR tox inconclusive, HT1080-NT tox inconclusive, MCF10A rerep inconclusive
O=C(Nc1cccc(Cl)c1)Nc1cc(S(=O)(=O)N2CCOCC2)ccc1N1CCCC1	none
Cn1c(SCC(=O)N2CCCCC2)nc2c([nH]c3ccccc32)c1=O	none
O=C(NCCCN1CCOCC1)c1ccccc1-c1ccccc1	none
CCc1ccc2oc(C(=O)Nc3cccc(C(F)(F)F)c3)cc(=O)c2c1	none (no result: HT1080 IDH1KD tx, SW480 rerep, HT1080-NT tox, MCF10A rerep)
CN(C)CCCNC(=O)N1c2ccccc2Sc2ccccc21	none
CCc1c(C)sc(NC(=O)CCc2ccc(OC)cc2)c1C(N)=O	KB-V1 MDR tox 21µM
CCOC(=O)c1c(-c2ccc(C)o2)csc1NC(=S)NC(=O)N(C)C	HT1080 IDH1KD tx 12.6µM, SW480 rerep inconclusive, HT1080-NT tox 10µM, MCF10A rerep inconclusive
C[C@H]1CCC[C@]2(CC(=O)c3cc(F)ccc3O2)C1	none
N#Cc1nc(COc2ccccc2F)oc1NCCc1ccccc1	MCF10A rerep 23.1µM
CC(=O)NC(C(=O)c1ccccc1)C(=O)c1ccccc1	SW480 rerep 0.517µM
CN1CCC(OC(=O)Cc2ccc(Cl)cc2)CC1	KB-V1 MDR tox inconclusive, SW480 rerep 14.6µM
Cc1nn(CC(=O)Nc2ccc(C(C)C)cc2)c(C)c1[N+](=O)[O-]	none
Cc1ccc(S(=O)(=O)Cc2ccc(C(=O)N3CCN(c4cccc(C)c4C)CC3)o2)cc1	HT1080 IDH1KD tx 3.7µM, KB-V1 MDR tox 2.9µM!, SW480 rerep 2.6µM, HT1080-NT tox inconclusive, MCF10A rerep inconclusive
C=CCn1c2ccccc2c(=O)c2cc(C#Cc3cc(OC)cc(OC)c3)ccc21	SW480 rerep 6.5µM, MCF10A rerep inconclusive
CCSc1nc2n(n1)C(c1cccc(F)c1)C1=C(CCCC1=O)N2 (configuration not stated)	KB-V1 MDR tox 13µM
CN=C1c2cc3c(Br)c(OC)ccc3n2CCN1C	HT1080 IDH1KD tx inconclusive, SW480 rerep inconclusive
CCCN(C(=O)CCc1nc(-c2ccc(OC)cc2)no1)c1ccccc1F	none (no result: HT1080 IDH1KD tx, SW480 rerep, HT1080-NT tox, MCF10A rerep)
COC(=O)C1=C(C)N(c2cc(Cl)cc(Cl)c2)C(=O)C1	HT1080 IDH1KD tx inconclusive, KB-3-1 tox inconclusive, KB-V1 MDR tox inconclusive, SW480 rerep inconclusive, HT1080-NT tox 21µM
Cc1ccc(C)c(S(=O)(=O)N2CCN(C(=O)C3CCN(c4ncnc5sc(C)c(C)c45)CC3)CC2)c1	KB-3-1 tox 23µM, KB-V1 MDR tox inconclusive, SW480 rerep 21µM, MCF10A rerep 21µM
Cc1cccc(Nc2nc(N)nc(CN3CCC(C(N)=O)CC3)n2)c1C	none
CSc1ccc(CN(C)CC(=O)NC(=O)NCCC2=CCCCC2)cc1	KB-V1 MDR tox 21µM
